# Measurements as given in publication PMC4336329 (PLoS ONE, 2015).
# The whole screen tested about 310,000 compounds, of which about 14,000 (4.5%) showed an effect of 50% or more. The effect is printed as a negative number. The full list was thinned out, with strong results kept by preference.
# Molecular target: human ether-à-go-go-related gene (hERG) potassium channel (human, UniProt Q12809)
# Test: primary screen, population patch clamp on CHO cells stably expressing hERG; higher = less effect of the substance
# 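Note: peak tail current of the secondary pulse compared with the same well before compound.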
# Sequence of human ether-à-go-go-related gene (hERG) potassium channel (Q12809 whole entry, looked up): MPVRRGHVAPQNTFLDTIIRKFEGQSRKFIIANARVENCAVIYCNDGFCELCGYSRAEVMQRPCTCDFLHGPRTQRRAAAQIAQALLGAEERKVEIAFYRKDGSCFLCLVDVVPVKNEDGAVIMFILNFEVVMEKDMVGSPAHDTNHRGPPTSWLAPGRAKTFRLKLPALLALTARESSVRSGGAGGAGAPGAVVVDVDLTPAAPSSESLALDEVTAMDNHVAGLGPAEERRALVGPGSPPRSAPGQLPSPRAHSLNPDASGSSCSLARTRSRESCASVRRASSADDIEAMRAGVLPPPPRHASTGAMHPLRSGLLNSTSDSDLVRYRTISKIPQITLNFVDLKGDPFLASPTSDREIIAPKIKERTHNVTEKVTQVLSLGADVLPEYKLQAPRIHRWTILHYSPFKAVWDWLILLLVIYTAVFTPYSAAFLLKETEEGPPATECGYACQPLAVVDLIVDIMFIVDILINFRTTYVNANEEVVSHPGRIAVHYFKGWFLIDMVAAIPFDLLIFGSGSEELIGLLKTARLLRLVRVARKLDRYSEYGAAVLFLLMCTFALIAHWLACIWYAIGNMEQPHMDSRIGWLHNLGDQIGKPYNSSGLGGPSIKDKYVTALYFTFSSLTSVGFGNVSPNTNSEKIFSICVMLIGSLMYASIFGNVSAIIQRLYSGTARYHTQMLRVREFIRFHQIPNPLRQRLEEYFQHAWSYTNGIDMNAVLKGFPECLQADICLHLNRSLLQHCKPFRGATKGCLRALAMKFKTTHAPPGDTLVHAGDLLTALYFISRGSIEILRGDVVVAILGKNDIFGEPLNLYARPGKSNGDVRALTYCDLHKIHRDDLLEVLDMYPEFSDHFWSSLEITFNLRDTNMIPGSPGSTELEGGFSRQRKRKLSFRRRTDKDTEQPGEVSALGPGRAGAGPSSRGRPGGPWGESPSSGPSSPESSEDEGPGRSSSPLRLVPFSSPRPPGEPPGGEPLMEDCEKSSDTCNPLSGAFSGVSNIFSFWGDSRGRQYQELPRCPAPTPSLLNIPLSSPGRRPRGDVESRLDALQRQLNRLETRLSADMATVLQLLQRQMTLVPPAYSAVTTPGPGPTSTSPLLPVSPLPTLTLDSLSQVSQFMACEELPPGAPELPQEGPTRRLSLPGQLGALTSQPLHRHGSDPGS
row,SMILES,"hERG current change (%, negative = inhibition) at 10uM"
1,CCN(CC)S(=O)(=O)c1ccc(N2CCCC2)c(NC(=O)c2ccncc2)c1,-22.6%
2,O=C(NCC(c1cccs1)N1CCOCC1)c1cn(-c2ccccc2)nc1-c1ccc(F)cc1 (stereo not shown),-1.67%
3,CCN(CC(=O)Nc1ccc(N2CCOCC2)cc1)C(=O)Cc1ccccc1,3.76%
4,COc1ccc(C(=O)NC(=S)NNC(=O)c2ccccc2C)cc1,17.7%
5,O=C(COc1ccc(Br)cc1Cl)N1CCN(c2ncccn2)CC1,-49.7%
6,CCCC1=Nc2cc(C(=O)NCCN3CCOCC3)ccc2Sc2ccc(C)cc21,-34.3%
7,CCCCN(CCCC)c1ccc(C(=O)c2ccccc2C(=O)O)c(O)c1,-75.2%
8,CCCCN(CC(=O)NCc1ccc(F)cc1)C(=O)c1ccco1,8.72%
9,CCN(Cc1ccncc1)Cc1cn[nH]c1-c1ccc(OC)cc1F,-3.13%
10,O=C(O/N=C1\CCCc2ccccc21)C1CC1,14.4%
11,C[C@@H]1CCC2[C@](C)(CO)[C@@H](O)CC[C@]2(C)[C@@]12CCC(CO)(CCO)O2 (stereo partly shown),26.8%
12,CC(C)c1ccc(-c2csc(NC(=O)c3cccs3)c2C(=O)O)cc1,18.3%
13,Cc1ccc(-c2csc(NC(=O)C3CC(=O)N(Cc4ccco4)C3)n2)cc1 (stereo not shown),-25.5%
14,Br.COC(=O)Cn1c(=N)n(CCN2CCCCC2)c2ccccc21,-19.2%
15,N#Cc1ccc(CSc2nnc3ccccn23)cc1,-0.562%
16,CCOc1ccccc1NC(=O)C(Sc1nnnn1C)c1ccccc1 (stereo not shown),-21.2%
17,Cc1cc(C)n(CC(O)COc2c(C)cccc2C)n1 (stereo not shown),-1.28%
18,Cc1ccccc1C(OCC(O)CN1CCN(CCO)CC1)c1ccccc1.O=C(O)C(=O)O (stereo not shown),-12.1%
19,COc1ccccc1CC(NC(C)=O)C(=O)NC1CCN(C(=O)Nc2ccc(F)cc2)CC1 (stereo not shown),-1.82%
20,COc1ccc(S(=O)(=O)NCC(c2cccnc2)N2CCN(Cc3ccccc3)CC2)cc1 (stereo not shown),-58.5%
21,CCOc1ccc(OCCC(=O)Nc2ccc3c(c2)OCO3)cc1,10.2%
22,Cn1c(-c2ccc(N)cc2)nc2ccccc21,-3.42%
23,COc1nnc(-c2ccc(C)c(S(=O)(=O)NCC3CCCO3)c2)c2ccccc12 (stereo not shown),-69.5%
24,Cc1cccc2sc(N3CCN(C(=O)C4COc5ccccc5O4)CC3)nc12 (stereo not shown),-31.3%
25,Cc1ccc(/C=C2\SC(=S)N(CCC(=O)NNS(=O)(=O)c3ccc(C)cc3)C2=O)cc1,28.8%
26,CCOC(=O)c1ccccc1CN1C(=O)c2ccccc2S1(=O)=O,-11.1%

row,SMILES,"hERG current change (%, negative = inhibition) at 10uM"
1,O=C(OCc1ccc(F)cc1)c1cc(S(=O)(=O)N2CCCCC2)ccc1N1CCOCC1,2.16%
2,Cc1ccc(Cl)cc1N1CCN(CC(O)COC(C)C)CC1.Cl (stereo not shown),-63.7%
3,N=c1c(C(=O)NCCc2ccccc2)cc2c(=O)n3ccccc3nc2n1CC1CCCO1 (stereo not shown),-90.7%
4,COC(=O)c1ccc(OCCn2cnc3ccccc3c2=O)cc1,-11.2%
5,CN(C)S(=O)(=O)c1ccc(NC(=O)CN2CCN(c3ccccn3)CC2)cc1,13.9%
6,Cc1cccc(NC(=O)COc2coc(CN3CCN(c4ccccc4)CC3)cc2=O)c1C,-28.6%
7,Cc1ccc(OCCNC(=O)CCC(=O)N2CCOCC2)cc1,15.9%
8,CC(C)OC(=O)CCC1(C(=O)O)CCC(=O)NC1 (stereo not shown),7.55%
9,COc1ccc(NC(=O)N(CCc2ccccc2)Cc2cc3c(C)cc(C)cc3[nH]c2=O)cc1,14%
10,CCOC(=O)C1CCN(C(=O)CCNC(=O)c2cc(OC)c(OC)c(OC)c2)CC1,10.9%
11,COc1cc(NC(=O)C/C(C)=N/NC(=O)C(=O)NC2CCCCC2)c(OC)cc1Cl,-91.2%
12,CCCNC(=O)Cc1ccsc1,9.93%
13,CC1CCCN(CCC(=O)c2ccc(Br)cc2)C1.Cl (stereo not shown),-64.4%
14,CSc1ccccc1NC(=O)CN(C)C(=O)c1ccc2c(c1)OCCO2,5.66%
15,Cn1cnnc1SCc1ccc(C(=O)N/N=C/c2cccs2)cc1,4.87%
16,CS(=O)(=O)Nc1cccc(-c2cnc3ccccc3n2)c1,-70.4%
17,CC(=O)c1c(CSc2ccccc2)oc2ccc(O)c(CN(C)C)c12.Cl,-70.8%
18,O=c1cc(NC2CCCCCC2)[nH]c(=O)[nH]1,4.69%
19,O=C(c1cc(-c2ccc(O)cc2)on1)N1CCN(c2ccc(F)cc2)CC1,-23.6%
20,COc1ccc(OC)c(C2NC(=O)NC(C)=C2C(=O)Nc2ccc(C)cc2)c1 (stereo not shown),5.98%
21,CN1C(=O)c2cccc(NC(=O)CCc3ccccc3)c2C1=O,-19.6%
22,CC(=O)N1CCN(CC(O)Cn2c3ccccc3c3ccccc32)CC1 (stereo not shown),7.81%
23,CCCOc1ccc(N2CC(C(=O)Nc3ccccc3F)CC2=O)cc1 (stereo not shown),-3.15%
24,O=C(NCC1CCCO1)c1ccc2c(=O)n(CCc3ccccc3)c(=O)[nH]c2c1 (stereo not shown),7.98%
25,N/C(=N\N=C\c1ccco1)SC1CC(=O)N(c2ccccc2)C1=O (stereo not shown),17.1%
26,CN1CCN(C(=O)C2=C[C@H](c3coc4ccccc4c3=O)C[C@H](OCCCCO)O2)CC1,-20.3%
